{"source": "PubChem BioAssay AID2241", "about": "(Broad Institute, 2010)", "note": "Screen size: about 21,000 compounds; about 110 (0.52%) were called active. The entries come from a sample that favours actives as a whole. Unmarked numbers belong to inactive results.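 Rule for the calls: active = most replicate scores above 10, or exactly half above 10 with mean activity above 10; inconclusive = mean activity below 10 while half the replicates exceed 10; inactive = most replicate scores below 10.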", "data": [{"assay": "inducers of caspase activity in MEF A1-2A-BIM cells, primary screen, A1 inhibitor project, cell-based, CaspaseGlo luminescence (AID 2241);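 note: effector caspase 3 and 7 activity cleaving a DEVD luciferin substrate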", "settings": "caspase-Glo luminescence, 3 h, stronger effect = higher value, percent of clofoctol signal, DMSO as zero, concentration not given here", "values": [{"smiles": "O=C(CCn1c(=S)[nH]c2cc3c(cc2c1=O)OCO3)NC1CCCC1", "caspase activation": "-1.11%"}, {"smiles": "CCc1ccc(NC(=O)CN(C)S(=O)(=O)c2cc(Br)cnc2N)cc1", "caspase activation": "-0.325%"}, {"smiles": "CN1C(=O)C(Cc2ccccc2)(Cc2ccccc2)c2ccccc21", "caspase activation": "-0.527%"}, {"smiles": "COc1cc(SC)ccc1C(=O)N(C)c1ccccc1", "caspase activation": "-0.443%"}, {"smiles": "O=C(NCc1ccc2c(c1)OCO2)c1ccc(Cl)cc1", "caspase activation": "-0.323%"}, {"smiles": "COc1ccc(-c2cc(C(F)(F)F)nc(SCC(=O)N3CCCCCC3)n2)cc1OC", "caspase activation": "-1.22%"}, {"smiles": "C/C=C(/C)C(=O)O[C@H]1CC(C)(C)C[C@H]2C3=CCC4[C@@]5(C)CC[C@H](O[C@@H]6O[C@H](C(=O)O)[C@@H](O[C@@H]7O[C@H](CO)[C@H](O)[C@H](O)[C@H]7O[C@@H]7O[C@H](CO)[C@@H](O)[C@H](O)[C@H]7O)[C@H](O)[C@H]6O[C@@H]6O[C@@H](C)[C@H](O)[C@@H](O)[C@H]6O)C(C)(C)C5CC[C@@]4(C)[C@]3(C)[C@@H](O)[C@@H](O)[C@@]12CO", "note": "(some centres undefined)", "caspase activation": "-2.44%"}, {"smiles": "C[C@H]1CN([C@@H](C)CO)C(=O)c2cc(NC(=O)Nc3ccccc3)ccc2O[C@H]1CN(C)C(=O)Nc1ccc(F)cc1", "caspase activation": "0.365%"}, {"smiles": "COc1ccc(NC(=O)Nc2ccc3c(c2)C(=O)N([C@@H](C)CO)C[C@H](C)[C@@H](CN(C)C(=O)NC2CCCCC2)O3)cc1", "caspase activation": "-0.437%"}, {"smiles": "COC(=O)c1c(C)c(=O)[nH]c2ccccc12", "caspase activation": "0.776%"}, {"smiles": "CCC(C)NC(=O)Nc1ccc(C)c(Cl)c1", "note": "(centres undefined)", "caspase activation": "-1.99%"}, {"smiles": "Cc1ccc(Nc2nc(C)cc(C)c2C(N)=O)cc1", "caspase activation": "0.407%"}, {"smiles": "Cc1ccc(NC(N)=O)cc1", "caspase activation": "-0.167%"}, {"smiles": "CC(C)OC(=O)C1=c2s/c(=C\\c3cccnc3)c(=O)n2C(N)=C(C#N)C1c1cccnc1", "note": "(centres undefined)", "caspase activation": "-0.566%"}, {"smiles": "O=c1oc2ccccc2cc1-c1ccc(Cl)cc1", "caspase activation": "-4.58%"}, {"smiles": "Cc1ccc(NC2=CC(=O)NC2)cc1", "caspase activation": "1.28%"}, {"smiles": "Cc1nn(C)cc1C(=O)c1ccccc1", "caspase activation": "0.635%"}, {"smiles": "Cc1ccc(O)c(C(C)(C)C)c1", "caspase activation": "-0.605%"}, {"smiles": "C=CCn1cc(C=C2C(=O)N(C)C(=S)N(C)C2=O)c2ccccc21", "caspase activation": "1.19%"}, {"smiles": "Cc1ccc2c(c1)N(CCCC(=O)N1CCCCC1)C(=O)CO2", "caspase activation": "-0.335%"}, {"smiles": "COc1ccc(NC(=O)N(C)C[C@H]2Oc3ccc(NS(=O)(=O)c4cccs4)cc3C(=O)N([C@@H](C)CO)C[C@H]2C)cc1", "caspase activation": "0.747%"}, {"smiles": "Cn1c(C(=O)NC2CCCC2)cc2oc3ccccc3c21", "caspase activation": "-1.2%"}, {"smiles": "O=C(Nc1nccs1)C1CCCN(C(=O)c2cnn(-c3ccccc3)c2-n2cccc2)C1", "note": "(centres undefined)", "caspase activation": "0.381%"}, {"smiles": "Nc1c(C(=O)N2CCCCC2)sc2nc3c(cc12)CCC3", "caspase activation": "-1.2%"}, {"smiles": "CCCOC(=O)c1cc2ccccc2oc1=O", "caspase activation": "-1.82%"}, {"smiles": "O=C(Nc1cccc(-c2nc3ccccc3o2)c1)c1cccc(OCc2ccccc2)c1", "caspase activation": "34% (active)"}, {"smiles": "CC(=O)N1[C@@H](c2ccc(C)cc2)SC(C)(C)[C@@H]1C(=O)O", "caspase activation": "-0.0443%"}, {"smiles": "C[C@H]1CN([C@@H](C)CO)C(=O)c2cc(NS(=O)(=O)c3ccc(F)cc3)ccc2O[C@H]1CN(C)CC1CC1", "caspase activation": "1.58%"}, {"smiles": "Clc1ccc(N2CCCCCCC2)nn1", "caspase activation": "0.981%"}, {"smiles": "C[C@@H]1CN([C@H](C)CO)C(=O)c2cc(N(C)C)ccc2O[C@@H]1CN(C)S(C)(=O)=O", "caspase activation": "1.19%"}, {"smiles": "COc1ccc(S(=O)(=O)N(C)C[C@@H]2Oc3ccc(NC(=O)Nc4c(C)noc4C)cc3C(=O)N([C@H](C)CO)C[C@@H]2C)cc1", "caspase activation": "-0.0515%"}, {"smiles": "C[C@@H]1CN([C@H](C)CO)C(=O)c2cc(NC(=O)Cc3cn(C)c4ccccc34)ccc2O[C@@H]1CN(C)S(=O)(=O)c1cccs1", "caspase activation": "-0.00537%"}, {"smiles": "COc1cccc(NC(=O)c2cc3c(s2)-c2c(C)cccc2OC3)c1", "caspase activation": "-5.23%"}, {"smiles": "CCOC(=O)c1cn(CC)c2cc(F)c(F)cc2c1=O", "caspase activation": "0.158%"}, {"smiles": "CC(C)(C)c1ccc(/C=C/C(=O)NC2CCS(=O)(=O)C2)cc1", "note": "(centres undefined)", "caspase activation": "-0.861%"}, {"smiles": "O=C(Nc1ccccc1)Nc1ccc(C2SCCS2)cc1", "caspase activation": "-6.29%"}, {"smiles": "COc1ccc(OC)c2c(C)cc(=O)[nH]c12", "caspase activation": "0.675%"}, {"smiles": "Cc1ccc(C(=O)NC(NCc2ccco2)(C(F)(F)F)C(F)(F)F)cc1", "caspase activation": "-0.256%"}, {"smiles": "O=C(CC(=O)c1ccccc1O)c1ccccc1", "caspase activation": "-2.59%"}, {"smiles": "NC(=O)c1nnc2cc(-c3ccccc3)nn2c1N", "caspase activation": "-5.53%"}, {"smiles": "Cc1ccc(S(=O)(=O)Nc2ccc3c(c2)C(=O)N([C@@H](C)CO)C[C@H](C)[C@@H](CN(C)Cc2ccc4c(c2)OCO4)O3)cc1", "caspase activation": "-0.498%"}, {"smiles": "C[C@H](CO)N1C[C@H](C)[C@H](CN(C)S(C)(=O)=O)Oc2ccc(NC(=O)CCCN(C)C)cc2C1=O", "caspase activation": "0.894%"}, {"smiles": "C[C@@H]1CN([C@@H](C)CO)C(=O)c2cc(NC(=O)c3ccncc3)ccc2O[C@H]1CN(C)S(=O)(=O)c1ccc(Cl)cc1", "caspase activation": "-0.107%"}, {"smiles": "O=C(NCSc1nc2ccccc2s1)c1ccco1", "caspase activation": "0.614%"}, {"smiles": "O=C(c1cccc(Cl)c1)N(Cc1ccccc1)Cc1ccccc1", "caspase activation": "-0.527%"}, {"smiles": "O=C(Nc1cccc(-c2nc3ccccc3o2)c1)c1ccc(Br)cc1", "caspase activation": "14.9% (active)"}, {"smiles": "O=C(NCN1CCCCC1)C12CC3CC(CC(C3)C1)C2", "caspase activation": "0.282%"}, {"smiles": "CNC(=O)CSc1nc2ccccc2[nH]1", "caspase activation": "0.45%"}, {"smiles": "Cc1ccccc1N=C(N)N=C(N)N", "caspase activation": "0.116%"}]}]}
